Hits are enriched below; roughly 6.8% of the tested compounds scored in any of these assays.
A340 absorber: compound light absorbance at 340 nm, profiling panel, artefact control, biochemical, MLSMR library, data from PS, PMK, MK assays; compound absorbance at 340 nm, fold over control; 65,000 tested, under 10 active; fold change at 10 µM;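 active = at 10 µM dose, initial 340 nm absorbance at least 2 fold that of control wells; inactive = change under 2 fold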;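 note: initial absorbance extrapolated from kinetic A340 decline of NADH oxidation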
PMK inhibit: S. pneumoniae PMK inhibitors, primary screen, biochemical, mevalonate pathway, pilot trial included; AID 539, 2006; purified PMK, PK/LDH-coupled NADH absorbance 340 nm; 65,000 tested, 0.49% active; inhibition, % at 10 µM;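 active = top-ranked compounds by inhibition in the single 10 µM screen, taking a fixed number of the strongest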;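 note: 0% = full reaction with DMSO carrier and 100% = background rate without enzyme reaction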
NADH coupling: inhibitors of PK/LDH coupling enzymes, profiling panel, artefact control, biochemical, MLSMR library; coupled PK/LDH NADH assays, four targets; IC50, µM (highest dose often 10 µM), inactives show at the highest dose inhibition; 65,000 tested, 0.02% active; AID 774, 2007;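 active = single-dose screening hits from any of four coupled enzyme assays that gave an IC50 when retested across doses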;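 note: the DPM-DC format reads NADH fluorescence rather than 340 nm absorbance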
Fluor 339 460: intrinsic fluorescence of library compounds, ex339/em460 – biochemical, MLSMR library, data from DPM-DC assay, artefact control, profiling panel; compound autofluorescence, ex339/em460 nm, NADH buffer; stronger effect = higher value; 1 = no-compound wells, NADH background; fluorescence fold increase at 10 µM; 65,000 tested, 5.5% active; AID 709, 2007;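 active = at 10 µM, mean starting fluorescence two-fold or more over control wells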;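 note: signal is the first read of a kinetic run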
DPM-DC inhibit: S. pneumoniae DPM-DC inhibitors, primary screen, biochemical, PK/LDH-coupled NADH fluorescence | diphosphomevalonate decarboxylase (Streptococcus pneumoniae D39) | purified DPM-DC | calls only at 10 µM | 65,000 tested, 0.49% active;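 active = the 320 compounds with the highest percent inhibition in the single-dose primary screen, excluding strongly autofluorescent ones, cut at about 32% in these data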;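 note: kinetic rate of NADH fluorescence loss reporting ADP formed by the decarboxylase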
MK inhibit: S. pneumoniae MK inhibitors, primary screen, biochemical, PK/LDH-coupled NADH absorbance; 65,000 tested, 0.48% active; purified MK, PK/LDH-coupled NADH absorbance 340 nm; mevalonate kinase [Streptococcus pneumoniae D39]; AID 555, 2006; inhibition, % at 10 µM;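 active = ranked among the strongest by inhibition in the single 10 µM screen, a fixed top-ranked set picked for dose follow-up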
An asterisk follows results filed as active.

Screening Cc1ccccc1OCCCCc1c(C)n[nH]c1C returned A340 absorber 1, PMK inhibit 31*, NADH coupling 15%, Fluor 339 460 1.1, DPM-DC inhibit inactive and MK inhibit 7.
For CCOc1ccccc1Oc1coc2cc(OC(=O)c3ccco3)ccc2c1=O the results were A340 absorber 1.1, PMK inhibit 0, NADH coupling 6%, Fluor 339 460 1.5, DPM-DC inhibit inactive and MK inhibit 9.
`CCC(C)[C@H](NC(=O)NCc1ccccc1Cl)C(=O)OC` (some centres undefined) gave A340 absorber 1, PMK inhibit 4, NADH coupling 3%, Fluor 339 460 1.1, DPM-DC inhibit inactive and MK inhibit 4.
For COC(=O)c1ccc(NC(=O)CS(=O)(=O)Cc2ccccc2)cc1 the results were A340 absorber 1, PMK inhibit 0, NADH coupling 1%, Fluor 339 460 1.1, DPM-DC inhibit inactive and MK inhibit 4.
CCOc1ccc(S(=O)(=O)Nc2ccccc2C(=O)Nc2ccccc2N2CCOCC2)cc1 was read as A340 absorber 0.99, PMK inhibit 10, NADH coupling 2%, Fluor 339 460 1, DPM-DC inhibit inactive and MK inhibit 1.
O=C(CCN1C(=O)c2ccccc2C1=O)NC1=NCCS1 was read as A340 absorber 0.82, PMK inhibit 51*, NADH coupling 19%, Fluor 339 460 1, DPM-DC inhibit inactive and MK inhibit 6.
Screening CCOc1ccc2cc(C#N)c(SCC(=O)N3CCC(C)CC3)nc2c1 returned A340 absorber 1, PMK inhibit 9, NADH coupling 6%, Fluor 339 460 2.5*, DPM-DC inhibit inactive and MK inhibit 12.
Cc1cc(N2CCC(C)CC2)n2nc(C)c(-c3ccccc3)c2n1 was read as A340 absorber 1, PMK inhibit 11, NADH coupling 5%, Fluor 339 460 2.4*, DPM-DC inhibit inactive and MK inhibit 2.
`CCOC(=O)N1CCN(C(=O)CSc2nnc(Cc3cccn3C)n2CCc2ccccc2)CC1` gave A340 absorber 1, PMK inhibit 4, NADH coupling 5%, Fluor 339 460 1.1, DPM-DC inhibit inactive and MK inhibit 11.
Screening CCOC(=O)c1cc2c(=O)n3cccc(C)c3nc2n(CC2CCCO2)c1=NC(C)=O (centres undefined) returned A340 absorber 1, PMK inhibit 9, NADH coupling 5%, Fluor 339 460 2.9* and MK inhibit 0.
`CCCc1nc2oc(C(=O)OCC)c(N)c2c2c1COC(C)(C)C2` gave A340 absorber 1.1, PMK inhibit 1, NADH coupling 2%, Fluor 339 460 3.9* and MK inhibit 2.
Screening CCCC(=O)N1CCN(c2ccc(NC(=O)c3cc4ccccc4o3)cc2)CC1 returned A340 absorber 1.1, PMK inhibit 15, NADH coupling 11%, Fluor 339 460 1, DPM-DC inhibit inactive and MK inhibit 13.
`Oc1cc2ccccc2cc1-c1n[nH]c(=S)o1` gave A340 absorber 1, PMK inhibit 12, NADH coupling 12%, Fluor 339 460 3*, DPM-DC inhibit inactive and MK inhibit 1.
Screening CCOc1cc(C(=O)NCc2nnc(SCC(=O)OC)n2C)cc(OCC)c1OCC returned A340 absorber 1, PMK inhibit 12*, NADH coupling 12%, Fluor 339 460 1, DPM-DC inhibit inactive and MK inhibit 0.
For O=c1c2ccccc2nc2n1CCCCC2 the results were A340 absorber 1, PMK inhibit 8, NADH coupling 5%, Fluor 339 460 1, DPM-DC inhibit inactive and MK inhibit 7.
For COc1ccc(CN2CCN(C(=O)CC(C)C)CC2)c(OC)c1OC the results were A340 absorber 1, PMK inhibit 1, NADH coupling 18%, Fluor 339 460 1.1, DPM-DC inhibit inactive and MK inhibit 53*.
For CCOc1ccc2cc(C#N)c(SCC(=O)NC(C)CC)nc2c1 (centres undefined) the results were A340 absorber 1, PMK inhibit 0, NADH coupling 5%, Fluor 339 460 3.2*, DPM-DC inhibit inactive and MK inhibit 5.
For CCc1ccc2[nH]c(=O)c(C(c3nnnn3CCOC)N3CCN(c4ccccc4F)CC3)cc2c1 (centres undefined) the results were A340 absorber 1.1, PMK inhibit 10, NADH coupling 4%, Fluor 339 460 1.4, DPM-DC inhibit inactive and MK inhibit 3.
For CC(C)n1c(=N)c(C(=O)NCCc2ccccc2)cc2c(=O)n3ccccc3nc21 the results were A340 absorber 1, PMK inhibit 3, NADH coupling 2%, Fluor 339 460 5.1* and MK inhibit 1.
For CCOC(=O)CC(=O)CSc1nc2c(c(C)c1C#N)CCC2 the results were A340 absorber 1, PMK inhibit 16, NADH coupling 9%, Fluor 339 460 2.7*, DPM-DC inhibit inactive and MK inhibit 0.
CN1c2ccccc2-c2nc3ccccc3n2C1c1ccccn1 (centres undefined) was read as A340 absorber 1.1, PMK inhibit 0, NADH coupling 4%, Fluor 339 460 2.2* and MK inhibit 7.
Screening COc1ccc(-c2csc(N3CCN(C(=O)c4ccco4)CC3)n2)cc1 returned A340 absorber 1, PMK inhibit 0, NADH coupling 1%, Fluor 339 460 1.1, DPM-DC inhibit inactive and MK inhibit 2.
For Cc1cccc(C)c1NC(=O)c1ccc(-n2cnnn2)cc1 the results were A340 absorber 1, PMK inhibit 18, NADH coupling 6%, Fluor 339 460 1, DPM-DC inhibit inactive and MK inhibit 0.
Screening N#Cc1nc(-c2ccco2)oc1N1CCN(C(c2ccccc2)c2ccccc2)CC1 returned A340 absorber 1.1, PMK inhibit 8, NADH coupling 7%, Fluor 339 460 1.9, DPM-DC inhibit inactive and MK inhibit 12.
Screening O=C(NCCN1CCOCC1)c1ccc2c(c1)N(Cc1ccccc1)CCS2 returned A340 absorber 1, PMK inhibit 8, NADH coupling 9%, Fluor 339 460 2* and MK inhibit 9.
COc1ccc2nc3c(cc2c1)c(NC(=O)c1cccs1)nn3CC(C)C was read as A340 absorber 1, PMK inhibit 12, NADH coupling 11%, Fluor 339 460 3.7* and MK inhibit 9.

Assay outcomes from PubChem BioAssay.
